Compound activity as filed in PubChem.
Peg3 imprint: induces erasure of genomic imprints in mouse ES cells. mouse ES Peg3-LacZ reporter, beta-gal luminescence, 40 h. Potency, µM (doses to about 60.7 µM), inactives show at the highest dose activity change, positive = activation, usual class: activators. 110,000 tested, 0.02% active; note: potency is the fitted concentration of half-maximal effect
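Imprint erasure is scored as LacZ activity from the silenced maternal Peg3 allele in feeder-free female ES cells cultured 40 h with LIF. Luminescence is normalized to in-plate negative controls and fitted to the Hill equation.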
HBB splice mod: alters splicing of the hemoglobin beta chain; AID 925; Potency, µM (doses to about 46.1 µM), for inactives: top-dose activation, actives largely listed as activators; 65,000 tested, 0.06% active; HBB splicing reporter cell assay, activation; EGFP reporter with mutant IVS2-654 intron; response scale: normalised to 500 nM splice-correcting PNA; note: potency is the fitted concentration of half-maximal effect; 0% is about no effect
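Compounds were applied for 2 days to HeLa EGFP-654 cells, 500/well in Optimem with 2% FCS. The reporter's EGFP is disrupted by mis-splicing of beta-globin intron IVS2-654. Readout: summed well GFP fluorescence from 488 nm laser scanning; reference was 500 nM antisense […] 654 PNA.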
p53ts 39C tox: p53ts cell cytotoxicity, nonpermissive temperature; 130,000 tested, 1.5% active; Potency, µM (highest dose often 46.1 µM), inactives show at the highest dose activity change, negative = cell killing, usual class: cytotoxic; H1299-p53A138V viability at 39C, ATP luminescence, 24 h; note: potency is the fitted concentration of half-maximal effect; % is set by controls: 0 for no effect and ±100 for the full control effect; nearly all actives have a fitted effect of over 55% in size
Ub-GFP proteasome: inhibits proteasome, raising ubiquitin-GFP reporter fluorescence | 67,000 tested, under 10 active | Potency, µM (highest dose often 45.9 µM), inactives show at the highest dose activation (GFP accumulation), actives largely listed as activators | AID 526 | Ubiquitin-GFP reporter cells, proteasome inhibition, GFP fluorescence; response scale: untreated = 0%, 10 µM MG-132 = 100%; active = well fitted activation curve with a large enough effect, not every such curve was filed as active; inconclusive = small, poorly fitted or top-dose-only effect, or another doubt; inactive = no such curve, though single readings can be large or run the other way; note: potency is the fitted concentration of half-maximal effect
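Reporter cells (U2OS, ubiquitin-G76V-GFP fusion) are plated overnight, then treated 4 hr at 37 °C with compound titrations from 46 uM down to 2.9 nM. Activity is scaled against untreated cells and 10 uM MG-132.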
Epigenetic mod: epigenetic GFP locus derepression in mouse cells; mouse C127i GFP locus derepression, cytometry, 30 h; Potency, µM (top dose mostly 46.1 µM), for the others: at the highest dose GFP derepression (activation); AID 597; 68,000 tested, 0.09% active; note: % of control where 0% means no effect
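Murine C127i mammary cells carrying a silenced, stably integrated CMV-driven GFP reporter were treated with compound for 30 hours at 37 C. After PBS washes, GFP-positive cells were counted by laser-scanning microplate cytometry.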
p53ts 32C tox: p53ts cell cytotoxicity, permissive temperature; H1299-p53A138V at 32C, ATP luminescence viability, 24 h; Potency, µM (titrated, usually from 46.1 µM), for the others: at the top dose activity change, negative = cytotoxicity, hits mostly cytotoxic; 130,000 tested, 0.93% active; AID 924;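 note: potency is the fitted concentration of half-maximal effect; 0% = DMSO and -100% = full killing by reference compound; nearly all actives have a fitted effect of over 55% in size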
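ATP-content luminescence (ATPlite) read-out after 24 h compound exposure at 32C in H1299-p53A138V cells (600/well). Tested up to 46 uM. Normalized to DMSO (0%) and 100 uM tamoxifen (100% killing); Hill-fit AC50.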
Numbers without * were called inactive; ? = inconclusive; . = no result given; ! = not confirmed by another sample; [ ] = remark or other dose. In the library only some 1.6% were active in any assay of this set; here they are far more common. Unless noted, calls come from the whole dose curve; as a rule, active = well fitted curve in the direction sought with a large enough effect; inconclusive = small, poorly fitted or top-dose-only effect, or another doubt; inactive = no such curve, though single readings can be large; an effect the other way counts as inactive or inconclusive.

SMILES	Peg3 imprint	HBB splice mod	p53ts 39C tox	Ub-GFP proteasome	Epigenetic mod	p53ts 32C tox
Cc1ccc(-c2nc(S(=O)(=O)c3ccccc3)c(SCC(=O)NC3CCCCC3)o2)cc1	-10.5%[10.9 µM]	.	1.58µM*	.	.	-28.1%
COc1cc2c(cc1OC)-c1c(O)c(OC)cc3c1[C@H](C2)N(C)CC3	-13.0%	.	?	.	.	31.6µM*
C=C[C@@H]1CN2CC[C@H]1C[C@H]2[C@H](O)c1ccnc2ccccc12	.	2.2%[9.22 µM]	-12.8%[9.22 µM]	-6.5%[9.17 µM]	2.4%[9.22 µM]	-0.7%[9.22 µM]
O=c1[nH]c(=O)n(Cc2ccco2)c(O)c1C=NC1CC1	-8.6%	2.4%[57.5 µM]	-4.2%	-3.3%	0.0%	2.6%
CCCc1nc2ccccc2c(=O)n1-c1ccccc1OC	.	.	.	.	-2.2%[20.6 µM]	.
CCCCCCCCCCCCCC(=O)O[C@H]1[C@@H](C)[C@@]2(O)[C@@H](C=C(CO)C[C@]3(O)C(=O)C(C)=C[C@@H]23)C2C(C)(C)[C@]21OC(C)=O (stereo partly drawn)	.	0.1%	15.8µM*	-2.9%	-2.2%	?
CN[C@@H]1C[C@@H](c2ccc(Cl)c(Cl)c2)c2ccccc21	-37.5%	-0.6%	12.6µM*	1.5%	-1.1%	20µM*
CNc1ccc2oc(C[C@H]3O[C@]4(CC[C@H]3C)O[C@H]([C@H](C)C(=O)c3ccc[nH]3)[C@H](C)C[C@H]4C)nc2c1C(=O)O	-27.9%	.	3.16µM*	-3.9%	-1.4%	3.98µM*
O=c1c2ccccc2nc(/C=C/c2cccc3ccccc23)n1-c1ccccc1Cl	-17.6%[10.9 µM]	.	?	.	.	5.5%
CC12CNCC(C)(CNC1)C2O (stereo not drawn)	4.3%	-0.1%	2.4%	3.7%	-3.9%	0.4%
CCCC12CN3CN(C1)CC(CCC)(C3)C2O (stereo not drawn)	.	.	.	.	0.0%[20.6 µM]	.
[O]=[Cr](=[O])([OH])[O][Cr](=[O])(=[O])[OH]	-18.0%	?	10µM*	.	.	-5.2%[1.84 µM]
CN[C@@H]1C[C@H](c2ccc(Cl)c(Cl)c2)c2ccccc21	-48.5%	.	25.1µM*	1.3%	-1.4%	1.7%
CC(C)CCCC1(C)C=Cc2c(O)c3c(c(CCC(C)C)c2O1)OC12C(CC4CC1C(C)(C)OC2(CCC(C)C(=O)O)C4O)C3=O (stereo not drawn)	?	.	?	.	.	24.9%
COc1ccccc1CN1CCCCC1c1cccnc1 (stereo not drawn)	-17.5%	0.6%	16.3%	10.9%	-0.1%	6.2%
CC[n+]1c(-c2ccccc2)c2cc(N)ccc2c2ccc(N)cc21	-63.1%	-1.0%	2.51µM*	.	.	3.98µM*!
COc1ccc(C(=O)Nc2ccc(Cl)cc2C(=O)c2ccccc2)c(OC)c1	-5.0%[10.9 µM]	.	-9.2%	.	.	1.9%
CCN1C[C@@]2(COC)C3[C@@H](OC)[C@H]4C1[C@@]3(C1C[C@]3(O)C(OC)[C@H](O)[C@@]4(OC(C)=O)C1[C@H]3OC(=O)c1ccccc1)[C@H](OC)C[C@H]2O (stereo partly drawn)	-8.6%	.	.	.	.	.
Cc1cc(C)c(C2=NOC(O)(C(F)(F)F)C2)c(=O)[nH]1 (stereo not drawn)	5.2%	-1.2%	-0.8%	-3.2%	0.0%	2.7%
CCCCCCC(C)(C)c1ccc([C@@H]2C[C@H](O)CC[C@@H]2CCCO)c(O)c1	-23.6%	.	6.31µM*	5.2%	-1.4%	12.6µM*
CNCCc1ccc(O)c(O)c1	-44.2%	1.0%	20µM*	-6.9%	-0.1%	?
NCCc1c[nH]c2ccccc12	-12.2%	0.5%	-7.4%	-0.3%	-2.2%	-3.6%
CC(C)=CCCC1(C)C=Cc2c(O)c3c(c(CC=C(C)C)c2O1)OC12C(=CC4CC1C(C)(C)OC2(C/C=C(/C)C(=O)O)C4=O)C3=O (stereo not drawn)	-34.4%	.	6.31µM*	.	.	3.98µM*
CCC(C)C(=O)c1c(O)c(C)c2oc3c(C)c(O)c(C(=O)C(C)CC)c(O)c3c2c1O (stereo not drawn)	6.2%	.	12.6µM*	.	.	12.6µM*
CC(C)=CCCC1(C)C=Cc2c(O)c3c(c(CC=C(C)C)c2O1)OC12C(=CC4CC1C(C)(C)OC2(C/C=C(/C)C(=O)O)C4O)C3=O (stereo not drawn)	-39.8%	.	5.01µM*	.	.	5.01µM*
SMILES	Peg3 imprint	HBB splice mod	p53ts 39C tox	Ub-GFP proteasome	Epigenetic mod	p53ts 32C tox
Cc1ccc(N)cc1C	6.5%	-0.1%	1.9%	.	.	-6.1%[1.84 µM]
CC(C)C(=O)N1CCN(CCN=Cc2c(O)n(C)c(=O)n(C)c2=O)CC1	.	.	.	.	7.4%[20.6 µM]	.
NC(=O)CI	-33.7%	2.1%	5.01µM*	-1.5%	-0.6%	6.31µM*
S=C(S)N1CCCC1	-34.7%	2.1%	?	0.0%	0.631µM*	24.8%
CCn1nc(-c2cccs2)nc2c(=O)n(C)c(=O)nc1-2	-93.6%	-0.4%[57.5 µM]	3.98µM*	0.2%	4.0%	2µM*
COc1ccc2c(c1)-c1nc(NC(=O)c3ccc(Cl)cc3)sc1CC2	-7.4%[10.9 µM]	.	10µM*	.	.	?
c1cc(OCC2CO2)cc(OCC2CO2)c1 (stereo not drawn)	2.9%	-0.6%	25.1µM*	.	.	-3.5%[1.84 µM]
CCCSc1ccc2nc(NC(=O)OC)[nH]c2c1	?	0.4%[20.6 µM]	?	13.3%[20.5 µM]	7.7%[20.6 µM]	?
COc1c(CC=C(C)C)c2c(c3oc(=O)c(-c4ccc(O)cc4)c(O)c13)C=CC(C)(C)O2	2.3%	.	-0.1%	.	.	3.8%
CN1CC[C@@]2(C)c3cc(O)ccc3N(C)C12 (stereo partly drawn)	-64.0%	.	.	.	.	.
CC(=O)[O][Hg][c]1ccccc1	-93.7%	-0.8%	1.58µM*	.	.	1µM*
C1CCC(NC2CCCCC2)CC1	-7.2%	-0.4%	14.6%	.	.	7.0%[1.84 µM]
C[C@H]1C(=O)O[C@H]2CCN3CC=C(COC(=O)[C@](C)(O)[C@@]1(C)O)C23 (stereo partly drawn)	5.2%	.	2.1%	.	.	4.2%
CN(CC(=O)Nc1ccccc1-c1ccccc1)C1CCCCC1	.	.	4.9%	.	.	0.8%
CN1CC[C@]2(C)c3cc(O)ccc3N(C)[C@@H]12	-4.9%[16.8 µM]	-0.3%[20.6 µM]	25.1µM*	-2.6%	4.5%[9.22 µM]	20µM*
Cc1cccnc1-n1c(CN2C(=O)c3ccccc3C2=O)nc2ccccc2c1=O	11.9%	-0.2%	13.0%	-8.0%	-2.9%	2.3%
N[C@H](Cc1c[nH]c2ccccc12)P(=O)(O)O	0.631µM*	1.7%[9.22 µM]	3.2%[9.22 µM]	5.8%[9.17 µM]	0.0%[9.22 µM]	-1.0%[9.22 µM]
CNC(C(=O)c1ccccc1)C(OC)c1ccccc1 (stereo not drawn)	-12.1%	1.7%[57.5 µM]	-5.8%	-0.1%	4.3%	0.5%
C/C=C1\C[N@@+]2(C)CC[C@@]34C(=C(C=O)[C@H]1C[C@H]32)Nc1ccccc14	-6.5%[16.8 µM]	-0.3%[20.6 µM]	-2.6%[20.6 µM]	0.6%[20.5 µM]	0.0%[20.6 µM]	-9.0%[20.6 µM]
